Screens from PubChem.
An excerpt weighted towards active compounds, which were near 10% of everything screened.
JMJD2A Tudor inh: inhibitors of human JMJD2A Tudor domain | O75164 | AlphaScreen JMJD2A-Tudor / H3K4me3 peptide binding | Potency, µM (series often up to 114 µM), actives largely listed as inhibitors | 390,000 tested, 4.4% active; note: nearly all actives have a fitted effect of over 50% in size
BAZ2B inh: blocks human BAZ2B; AID 504333; Q9UIF8; AlphaScreen BAZ2B-H3K14Ac peptide displacement; 360,000 tested, 4.4% active; Potency, µM (highest dose often 114 µM), most hits filed as inhibitors; note: nearly all actives have a fitted effect of over 60% in size
Target sequence (Q9UIF8 whole entry, looked up): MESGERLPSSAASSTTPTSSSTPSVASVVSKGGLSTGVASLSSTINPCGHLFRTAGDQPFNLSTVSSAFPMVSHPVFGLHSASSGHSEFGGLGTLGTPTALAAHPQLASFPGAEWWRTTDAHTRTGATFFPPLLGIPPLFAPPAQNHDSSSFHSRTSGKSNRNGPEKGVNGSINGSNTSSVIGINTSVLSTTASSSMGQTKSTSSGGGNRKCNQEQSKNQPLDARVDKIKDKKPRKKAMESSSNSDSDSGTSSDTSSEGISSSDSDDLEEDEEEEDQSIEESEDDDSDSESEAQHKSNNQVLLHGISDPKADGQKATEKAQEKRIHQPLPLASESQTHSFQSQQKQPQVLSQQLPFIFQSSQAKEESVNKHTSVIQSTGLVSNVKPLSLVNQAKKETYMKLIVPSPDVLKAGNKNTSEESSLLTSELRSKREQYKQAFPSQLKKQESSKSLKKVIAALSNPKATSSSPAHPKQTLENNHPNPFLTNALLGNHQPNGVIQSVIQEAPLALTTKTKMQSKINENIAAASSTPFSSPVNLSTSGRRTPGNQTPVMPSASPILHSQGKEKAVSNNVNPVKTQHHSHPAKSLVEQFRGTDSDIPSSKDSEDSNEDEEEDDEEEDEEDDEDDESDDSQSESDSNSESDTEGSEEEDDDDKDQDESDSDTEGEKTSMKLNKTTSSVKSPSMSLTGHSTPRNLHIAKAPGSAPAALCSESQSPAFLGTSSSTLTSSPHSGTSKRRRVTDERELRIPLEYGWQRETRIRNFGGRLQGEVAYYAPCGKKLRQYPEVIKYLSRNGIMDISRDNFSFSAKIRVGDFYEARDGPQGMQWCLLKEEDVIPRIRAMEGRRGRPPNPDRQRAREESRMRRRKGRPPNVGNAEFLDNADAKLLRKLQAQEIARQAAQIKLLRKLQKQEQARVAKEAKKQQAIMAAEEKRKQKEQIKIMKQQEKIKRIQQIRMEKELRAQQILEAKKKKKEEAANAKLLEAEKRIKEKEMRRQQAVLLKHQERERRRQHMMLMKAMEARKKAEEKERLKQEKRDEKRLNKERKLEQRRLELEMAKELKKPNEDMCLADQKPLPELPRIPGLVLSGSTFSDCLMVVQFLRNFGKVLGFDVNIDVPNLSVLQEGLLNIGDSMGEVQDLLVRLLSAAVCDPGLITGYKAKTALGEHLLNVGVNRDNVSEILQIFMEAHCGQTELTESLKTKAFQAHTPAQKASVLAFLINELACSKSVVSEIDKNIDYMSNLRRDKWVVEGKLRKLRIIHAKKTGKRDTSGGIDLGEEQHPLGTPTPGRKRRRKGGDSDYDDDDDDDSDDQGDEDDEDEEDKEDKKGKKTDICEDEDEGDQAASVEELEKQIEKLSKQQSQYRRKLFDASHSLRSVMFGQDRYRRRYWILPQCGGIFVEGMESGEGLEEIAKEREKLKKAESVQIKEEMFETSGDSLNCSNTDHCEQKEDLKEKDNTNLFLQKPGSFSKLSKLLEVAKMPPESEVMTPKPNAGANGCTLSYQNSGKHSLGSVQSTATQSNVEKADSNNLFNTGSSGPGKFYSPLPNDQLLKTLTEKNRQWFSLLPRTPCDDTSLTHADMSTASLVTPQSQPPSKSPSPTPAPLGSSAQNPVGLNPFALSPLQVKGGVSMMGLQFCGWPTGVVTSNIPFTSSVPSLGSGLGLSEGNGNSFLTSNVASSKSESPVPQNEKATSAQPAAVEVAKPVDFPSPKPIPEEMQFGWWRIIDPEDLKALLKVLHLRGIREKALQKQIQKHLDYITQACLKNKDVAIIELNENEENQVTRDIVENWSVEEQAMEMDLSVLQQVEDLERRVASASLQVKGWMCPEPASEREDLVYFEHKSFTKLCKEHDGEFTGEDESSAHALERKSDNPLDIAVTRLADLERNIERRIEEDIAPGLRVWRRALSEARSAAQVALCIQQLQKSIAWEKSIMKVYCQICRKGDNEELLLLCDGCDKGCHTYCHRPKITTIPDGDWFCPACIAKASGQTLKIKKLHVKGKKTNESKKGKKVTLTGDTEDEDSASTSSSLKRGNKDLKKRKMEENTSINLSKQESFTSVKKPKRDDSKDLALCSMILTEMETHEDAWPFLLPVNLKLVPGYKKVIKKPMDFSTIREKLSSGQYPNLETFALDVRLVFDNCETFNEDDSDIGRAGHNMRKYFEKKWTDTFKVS
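Protein-peptide AlphaScreen: BAZ2B 50 nM, b-H3K14Ac 50 nM, 1x PBS pH 7.4 + 0.01% Tween-20. Preincubation 30 min RT; cpd 30 min RT (top 110 uM); beads 20 min RT, light-protected.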
GLS inhibitor: glutaminase GLS (human) inhibition; Potency, µM (highest dose often 45.5 µM), most hits filed as inhibitors; GLS enzymatic activity, qHTS titration; AID 624170; 410,000 tested, 0.21% active
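hKGA; 45 mM KH2PO4 pH 8.2 + 0.02% Tween-20; cpd via pin tool; 1 mM Gln soln; GluOx/HRP/Amplex Red; RT 30 min; fluor. t0 & final.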
G9a block: inhibitors of human histone lysine methyltransferase G9a; Potency, µM (doses to about 102 µM), actives largely listed as inhibitors; G9a H3K9 monomethylation, AlphaScreen, 2 h; Q96KQ7; 350,000 tested, 8.8% active; note: nearly all actives have a fitted effect of over 75% in size
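Readings reflect AlphaScreen signal from monomethyl-H3K9 antibody detection. HMT at 20 nM; substrate b-H3K9 500 nM; cofactor SAM 20 uM; 2 h RT reaction; compounds tested as titrations in qHTS with 15 min preincubation.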
HP1b chromo inh: inhibitors of HP1-beta chromodomain binding to methylated histone tails | AlphaScreen HP1-beta / biotin-H3K9me3 peptide binding | P83916 | Potency, µM (titrated, usually from 114 µM), hits mostly inhibitors | 390,000 tested, 0.56% active; note: nearly all actives have a fitted effect of over 70% in size
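AlphaScreen: HP1-beta (50 nM) preformed 30 min with biotin-H3(1-18)K9me3 peptide (50 nM) in PBS pH 7.4, 0.01% Tween-20. Compound added for 30 min at RT, then streptavidin donor/nickel chelate acceptor beads (10 ug/mL) for 30 min.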
Each line names hits and unclear results; the compound was inactive in the other large screens; ! = not active in a repeat. Calls come from the whole dose curve; as a rule, active = well fitted curve in the direction sought with a large enough effect; inconclusive = small, poorly fitted or top-dose-only effect, or another doubt; inactive = no such curve, though single readings can be large; an effect the other way counts as inactive or inconclusive.

Cc1ccc2sc(-c3ccc(NC(=O)/C=C\C(=O)O)cc3)nc2c1	G9a block 50.1µM (no result: BAZ2B inh)
COc1ccc(C2NCCc3c2[nH]c2ccccc32)cc1CN1CCc2cc(OC)c(OC)cc2C1C (stereo unspecified)	BAZ2B inh inconclusive, G9a block 44.7µM
Cc1ccc(C(=O)N/C(=C\c2ccc(-c3ccc(Br)cc3)o2)C(=O)NCCCN(C)C)cc1	none
Cc1ccc(CO/N=C/c2c(O)cc(C)oc2=O)cc1	JMJD2A Tudor inh inconclusive, BAZ2B inh inconclusive, G9a block 31.6µM
COc1ccc2nc(C)cc(N/N=C/c3cccc(OC)c3O)c2c1	JMJD2A Tudor inh 50µM, BAZ2B inh 45µM, G9a block 45µM, HP1b chromo inh inconclusive
Cc1cc(C)c(C)c(OCCNCc2ccccc2)c1	JMJD2A Tudor inh 3.5µM, BAZ2B inh 20µM, G9a block 11µM
Cc1nn(C)c(C)c1S(=O)(=O)Nc1ccc2c(c1)OCO2	BAZ2B inh inconclusive, G9a block 50.1µM
CC(C)(C)c1csc(NC(=O)c2cccnc2)n1	BAZ2B inh inconclusive
Cc1nc(N)sc1N=Nc1ccc(F)cc1	JMJD2A Tudor inh inconclusive, G9a block 45µM, HP1b chromo inh inconclusive
COc1cc(OC)c2c(-c3ccccc3)cc(=O)oc2c1C(CCN1CCCCC1)c1ccc2c(c1)OCO2 (stereo unspecified)	JMJD2A Tudor inh inconclusive, BAZ2B inh inconclusive
O=C(CCNc1ccc(Cc2ccncc2)cc1)c1cccc([N+](=O)[O-])c1	JMJD2A Tudor inh 44.7µM, BAZ2B inh 25.1µM, G9a block 8.91µM, HP1b chromo inh inconclusive
Cc1c(C(=O)N(C)C)sc2c1c(=O)n(-c1ccc(Cl)c(Cl)c1)c(=O)n2Cc1ccc(F)cc1	none
Cc1ccc(OCCCC(=O)Nc2cc(S(=O)(=O)N3CCOCC3)ccc2N2CCOCC2)cc1	G9a block 56µM
CO[C@H]1C[C@@H]2CC[C@@H](C)[C@@](O)(O2)C(=O)C(=O)N2CCCC[C@H]2C(=O)O[C@H]([C@H](C)C[C@@H]2CC[C@@H](O)[C@H](OC)C2)CC(=O)[C@H](C)/C=C(/C)[C@@H](O)[C@@H](OC)C(=O)[C@H](C)C[C@H](C)C=C/C=C\C=C/1C	none (no result: BAZ2B inh, GLS inhibitor, G9a block)
O=S(=O)(N/N=C/c1ccccc1F)c1ccccc1	JMJD2A Tudor inh inconclusive, G9a block inconclusive
CC1=C(Sc2nc3ccccc3[nH]2)C(=O)NC(C)(C)C1	none
CN(C)c1ccc(C(CC(=O)O)NC(=O)c2ccc(Cl)cc2)cc1 (stereo unspecified)	none (no result: BAZ2B inh)
Cc1cccc(NC(=O)CSCc2nc3c(nnn3Cc3ccc(F)cc3)c(=O)[nH]2)c1C	BAZ2B inh inconclusive
CCCNC(=S)Nc1cc2oc3ccccc3c2cc1OC	BAZ2B inh inconclusive
CC1CCCN(CCOCCSc2ccccc2)C1 (stereo unspecified)	JMJD2A Tudor inh 2.5µM, G9a block 10µM, HP1b chromo inh inconclusive
CC1C/C(=C/c2cccn2C)C(=O)/C(=C/c2cccn2C)C1 (stereo unspecified)	JMJD2A Tudor inh 25µM, BAZ2B inh 32µM, G9a block inconclusive, HP1b chromo inh 40µM
CC(=O)Nc1cc(C(=O)O)ccc1S(=O)(=O)c1ccc(C)cc1	G9a block 50µM
Cc1c(CC(=O)NCc2ccc(F)cc2)c(=O)oc2cc(O)c(Cl)cc12	none
Cc1ccc(N(Cc2ccccc2)C(=O)Cc2ccc(S(=O)(=O)N3CCOCC3)s2)cc1	none
Oc1c(CN2CCCCC2)ccc2cccnc12	JMJD2A Tudor inh 20µM (no result: BAZ2B inh, G9a block)
O=C(NCc1ccccn1)C(=O)N/N=C/c1ccccc1O	JMJD2A Tudor inh 25µM, BAZ2B inh 40µM
CCCCC(=O)N1CCc2cc(OC)c(OC)cc2C1COc1ccc(C(=O)OCC)cc1 (stereo unspecified)	none
Cc1cc(N2CCN(C)CC2)nc2ccc(NC(=S)N3CCC4(CC3)OCCO4)cc12	G9a block 45µM
O=[N+]([O-])c1ccc(C[n+]2cccc3ccc4cccnc4c32)cc1	JMJD2A Tudor inh 11.2µM, BAZ2B inh 12.6µM, GLS inhibitor inconclusive (no result: G9a block)
CC(C)c1cc(=O)n2[nH]c(N)nc2n1	G9a block 79µM
Clc1ccc(SCCn2cncn2)cc1	JMJD2A Tudor inh 45µM, BAZ2B inh inconclusive, G9a block inconclusive, HP1b chromo inh inconclusive
O=C(CSc1nnc(COc2ccccc2Cl)o1)NC(=O)NCc1ccco1	JMJD2A Tudor inh inconclusive, BAZ2B inh 39.8µM, G9a block 50.1µM, HP1b chromo inh inconclusive
O/N=C/c1ccc2cccc(OCc3ccccc3)c2n1	G9a block 20µM
CCN(CC)S(=O)(=O)c1ccc(N2CCOCC2)c(NC(=O)c2ccccc2)c1	none
Cc1cc2c(cc(C(=O)NCc3cccnc3)n2Cc2ccc(Cl)cc2)o1	JMJD2A Tudor inh 50.1µM, BAZ2B inh inconclusive, G9a block inconclusive
Cc1cccc(N2CCN(S(=O)(=O)c3ccc4c(c3)C(C(C)C)C(=O)N4)CC2)c1C (stereo unspecified)	none
CN1CCN(C(=O)NC2CCCCC2)CC1	JMJD2A Tudor inh 8.9µM, BAZ2B inh 50µM, G9a block 8.9µM, HP1b chromo inh inconclusive
COc1cccc(-c2nc(SCC(=O)NC3CCCC3)c(-c3ccc(F)cc3)[nH]2)c1	none
Fc1cccc(Cl)c1Cn1c(-c2cccs2)nc2ccccc21	none
Cc1cccc(C)c1NC(=O)C(c1ccccc1)N1CCC1=O (stereo unspecified)	JMJD2A Tudor inh 40µM
Cc1ccc(NC(=O)CSc2nc(-c3cccs3)nc3cc(=O)[nH]n23)cc1	BAZ2B inh 79µM, GLS inhibitor inconclusive
O=C(/C=N/O)NCCCN1CCCCCC1	JMJD2A Tudor inh inconclusive, BAZ2B inh 50µM, G9a block 45µM
CCc1cc2c(CN(C)Cc3ccccc3F)cc(=O)oc2cc1O	G9a block 50.1µM
Cc1nn(-c2ccccc2)c(N)c1Sc1cccc([N+](=O)[O-])c1	JMJD2A Tudor inh 56µM, BAZ2B inh inconclusive, G9a block inconclusive
COc1ccc(N(C)S(=O)(=O)c2cccc(C(=O)OCC(=O)Nc3cc(C)ccc3OC)c2)cc1	none (no result: JMJD2A Tudor inh, BAZ2B inh, G9a block, HP1b chromo inh)
O=C(Cc1ccccc1)NCC(=O)OCC(=O)c1ccc2ccccc2c1	none (no result: BAZ2B inh, GLS inhibitor, G9a block)
COc1cc(C(=O)NCC(=O)N/N=C/c2ccc(-c3cccc([N+](=O)[O-])c3)o2)cc(OC)c1OC	G9a block 10µM
CCCn1c(N)c(C(=O)CN(C)CC(=O)Nc2cc(C)ccc2C)c(=O)[nH]c1=O	G9a block 50.1µM
O=C(O)c1cc(-c2ccccc2)nn1CC1CC(c2cccnc2)=NO1 (stereo unspecified)	none (no result: BAZ2B inh, G9a block)
COc1ccccc1N1CCN(S(=O)(=O)/C=C/c2ccccc2)CC1	none
Cc1sc2nc(C3CC3)nc(SCC(=O)NCc3ccco3)c2c1C	G9a block 50µM
Cc1ccccc1/C=C/c1cccc[n+]1C	G9a block inconclusive
CCOC(=O)C1=CCC(c2cccn2C(=O)OC(C)(C)C)N(S(=O)(=O)c2ccc(C)cc2)C1 (stereo unspecified)	none (no result: JMJD2A Tudor inh, BAZ2B inh, G9a block, HP1b chromo inh)
